# Rows were chosen to be rich in hits. Some 2.9% of all compounds tested hit in one or more screens of this group.
# proKLK7 act: activates the human kallikrein-7 zymogen | P49862 | purified proKLK7, EDANS-DABCYL substrate fluorescence; 100% is mature enzyme control, 0% vehicle | activation, % at 7 µM | 370,000 tested, 0.9% active;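 active = activation above the mean of all tested compounds plus 3 SD, computed per campaign excluding outliers beyond control limits, cut at about 13% in these data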
# ADAM10 inh: ADAM10 inhibition, QFRET primary screen | recombinant ADAM10, EDANS/DABCYL FRET peptide cleavage, 3 h | inhibition, % at 7 µM | 370,000 tested, 0.62% active;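 active = inhibition above a per-campaign cutoff equal to the mean of compounds falling between control-based bounds plus 3 SD, cut at about 20% in these data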
# ADAM17 inh: inhibitors of human ADAM17; P78536; AID 720648; recombinant ADAM17, EDANS/DABCYL FRET peptide cleavage; 370,000 tested, 0.83% active; inhibition, % at 6.95 µM;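 active = inhibition above the mean of compounds lying between control limits plus 3 SD, set per campaign, cut at about 8.5% in these data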
# PLC-beta3 inh: inhibitors of human phospholipase C beta3; Purified PLC-beta3, fluorogenic substrate, fluorescence; inhibition, % at 12.2 µM; 370,000 tested, 0.18% active; in the data active = inhibition above about 11%
# PLCg1 inh: blocks human PLC-gamma1 enzyme activity | P19174 | purified PLC-gamma1, fluorogenic substrate, fluorescence | inhibition, % at 12.2 µM | 370,000 tested, 0.84% active | AID 720700
# PLCg1 ctr: inhibits human PLC-gamma1 in PLC-beta3 counter-screen; purified PLC-gamma1, fluorogenic substrate, fluorescence; shares compounds with PLCg1 inh; 3,300 tested, 3.1% active; inhibition, % at 12.3 µM
# PLCbeta3 conf: confirmation of human PLC-beta3 inhibitors; shares compounds with PLCg1 inh; purified PLC-beta3, fluorogenic substrate fluorescence; inhibition, % at 12.3 µM; 3,300 tested, 1% active; AID 743261; in the data active = inhibition above about 11%
# Hits are given with their value; 0 = inactive; - = no result shown. Rule as the data show it, unless noted: active = inhibition above about 9.5%; inactive = the rest.
SMILES,proKLK7 act,ADAM10 inh,ADAM17 inh,PLC-beta3 inh,PLCg1 inh,PLCg1 ctr,PLCbeta3 conf
CC(C)C[C@H]1CN(CCCC[C@H]2CNC(=O)C(=O)N2CCc2ccccc2)C(=O)C(=O)N1CCc1ccc(O)cc1,0,0,0,0,0,-,-
CSc1nc2c(c(C(F)(F)F)n1)CC(C)CC2 (stereo not drawn),0,0,0,0,9.6,0,0
COc1ccc(/C=N/Nc2nc3ccccc3s2)cc1O,0,0,0,0,0,-,-
Cn1c(=O)c2c(ncn2Cc2ccc(O)c([N+](=O)[O-])c2)n(C)c1=O,0,0,0,0,0,-,-
C[C@@H](O)CNC(=O)c1[nH]cnc1C(=O)N[C@H](C)c1ccccc1,0,0,0,0,0,-,-
NS(=O)(=O)c1ccc(CCNC(=O)CCCCCNc2nc(=S)[nH]c3ccccc23)cc1,0,0,0,0,10,0,0
C[C@@H](O)CNC(=O)c1[nH]cnc1C(=O)Nc1ccc(CNC(=O)OC(C)(C)C)cc1,0,0,0,0,0,-,-
Clc1cccc2sc(N3CCN(c4ccccc4)CC3)nc12,0,0,0,0,10.7,0,0
Nc1ncnc2c1ncn2C1OC(COP(=O)(O)O)C(O)C1O (stereo not drawn),0,0,0,0,41,55,0
O=C(CCc1ccc(S(=O)(=O)NCCc2ccccc2)cc1)Nc1ccc2c(c1)OCO2,0,0,0,0,10,0,0
Cc1cc(NC(=O)c2ccccc2)ncc1NC(=O)c1cccs1,0,0,0,16,0,0,0
Cc1cc(CNC(=O)c2cccc(OC3CCN(S(=O)(=O)N(C)C)CC3)c2)on1,0,0,0,0,0,-,-
CN1C(=O)C(O)(CC(=O)/C=C/c2ccco2)c2ccccc21 (stereo not drawn),0,0,0,14,0,0,0
CCCC(O)(CCC)C(=O)NN(C(=O)CCl)c1ccccc1,0,0,0,0,9.7,0,0
OC(c1ccc(F)cc1)c1nc(-c2csc3ccccc23)cs1 (stereo not drawn),0,0,0,0,0,-,-
COc1cccc(C(=O)NNS(=O)(=O)c2ccccc2)c1,0,0,0,0,12,0,0
Cc1ccccc1CN1CCN(CC(=O)NCCCN2CCN(c3ccc(F)cc3)CC2)C1=O,0,0,0,13,9.6,0,0
O=C(COC(=O)c1ccc(S(=O)(=O)NCc2ccco2)cc1)Nc1ccccc1OC(F)F,0,0,0,12,0,0,0
CCOc1ccc(NC(=O)C2CCN(c3nnnn3-c3ccccc3)CC2)cc1,0,0,0,0,10,0,0
CC(C)Oc1ccc(N2CC(C(=O)Nc3ccc(N4CCOCC4)cc3)CC2=O)cc1 (stereo not drawn),0,0,0,12,12,0,0
COC(=O)/C=C(\C)NC(=O)c1ccccc1Cl,0,0,0,11,0,0,0
COc1ccc(CC(=O)NCC2CCCN(Cc3cccc(C(F)(F)F)c3)C2)cc1 (stereo not drawn),0,0,0,0,11,0,0
CC(C)(C)c1cc(-c2ccccc2)n[nH]1,0,0,0,0,11,0,0
CCCNC(=O)C1(C)CCN(C(=O)c2ccc(C)c(F)c2)C1 (stereo not drawn),0,0,0,12,0,0,0
CCC(C)CNC(=O)c1cn(C(C)c2ccccc2)nn1 (stereo not drawn),0,0,0,0,0,-,-
SMILES,proKLK7 act,ADAM10 inh,ADAM17 inh,PLC-beta3 inh,PLCg1 inh,PLCg1 ctr,PLCbeta3 conf
Cc1ccc(S(=O)(=O)NCC(=O)OC(C)C(=O)NC2CCCCC2C)cc1C (stereo not drawn),0,0,0,0,0,-,-
CC(C)Nc1nc(NC(C)C)nc(N(C)n2cnnc2)n1,0,0,0,0,9.9,0,0
COc1ccc(/C=N/NC(=O)C(=O)N2CCN(c3ccccc3OC)CC2)cc1,0,0,0,0,12,0,0
CCNC(=O)N(C)[C@H]1C[C@H]2c3[nH]c4c(-c5cccc(C)c5)cccc4c3CCN2C(=O)[C@H]1[C@H](C)O,0,0,0,0,0,-,-
COC(=O)C1=C(C)N(C)C(=NCc2cc(OC)c(OC)c(OC)c2)NC1c1ccc(Cl)cc1 (stereo not drawn),0,0,0,13,0,0,0
Cc1ccc(S(=O)(=O)NC2c3cccc4cccc(c34)C2Sc2n[nH]c(N)n2)cc1 (stereo not drawn),0,0,0,0,9.9,0,0
COc1ccc(/C=N\NC(=O)c2sccc2C)cc1Cn1nc(C)cc1C,0,0,0,0,0,-,-
O=C1NC(=S)S/C1=C\c1ccc(SCc2ccccc2)o1,0,0,0,0,57,29,0
CC1(C)OC2OC(COC(=O)c3ccc([N+](=O)[O-])cc3)C3OC(C)(C)OC3C2O1 (stereo not drawn),0,0,0,0,11,0,0
CC(COc1cc(F)cc(C#N)c1)CN1CCC(C(O)(c2ccccc2)c2ccccc2)CC1 (stereo not drawn),0,0,0,0,0,-,-
COc1ccc(S(=O)(=O)NCCCN2CCCC2=O)c(OC)c1,0,0,0,0,0,-,-
O=C(NCC1CCCO1)C1CCN(S(=O)(=O)c2cc(Cl)ccc2Cl)CC1 (stereo not drawn),0,0,0,0,12,0,0
CCCn1c(N)c(C(=O)CSc2nncs2)c(=O)[nH]c1=O,0,0,0,0,0,-,-
O=c1cc(-c2ccccc2)c2ccc(O)c(CN3CCCCC3)c2o1,0,0,0,0,0,-,-
COCCN(Cc1ccc(C)cc1)C(=O)[C@@H](Cc1ccccc1)NC(=O)[C@H]1O[C@@H](n2ccc(=O)[nH]c2=O)[C@H](O)[C@@H]1O,0,0,0,0,0,-,-
CC(C)c1ccc(NC(=O)Cc2ccc(NC3=NC4CS(=O)(=O)CC4S3)cc2)cc1 (stereo not drawn),0,0,0,0,11,0,0
CCCC(C)C(=O)Nc1cc([N+](=O)[O-])ccc1F (stereo not drawn),0,0,0,0,9.7,0,0
CC1(c2nnnn2C2CCCCC2)CSCC(=O)N1CCc1ccc(O)cc1 (stereo not drawn),0,0,0,0,0,-,-
Cc1[nH]n(-c2ccccc2)c(=O)c1C(c1ccc(C(=O)O)cc1)c1c(C)[nH]n(-c2ccccc2)c1=O,0,0,0,0,26,0,0
Cc1ccnc(NC(=O)c2cccc(OC(F)F)c2)n1,0,0,0,0,0,-,-
CCC(=O)N(Cc1cc(=O)[nH]c2ccccc12)c1ccccc1OC,0,0,0,0,12,0,0
O=C(Cc1cccs1)NCc1ccccc1Br,0,0,0,0,12,0,0
O=C(CCc1ccccc1)N[C@H]1C(=O)CCC[C@]12C(=O)N(Cc1ccccc1)c1ccccc12,0,0,0,0,0,-,-
CCN(CC)C(=O)C1=C(C)N(Cc2ccc(C(C)(C)C)cc2)C(=O)C(CC(=O)NC2CCCC2)C1 (stereo not drawn),0,0,0,0,11,0,0
CC(C)CN(C(=O)COC(=O)Cc1n[nH]c(=O)c2ccccc12)C1CCS(=O)(=O)C1 (stereo not drawn),0,0,0,0,12,0,0

# From PubChem
